According to PubChem BioAssay AID540359 (Broad Institute, 2011):
Measured potencies and affinities stand elsewhere. Activity calls are given as the source filed them. No rule for the calls is given here.

Each molecule was assayed against UDP-galactopyranose mutase (Mycobacterium tuberculosis (strain ATCC 25618 / H37Rv)) (UniProt P9WIQ1) (assay: Mycobacterium tuberculosis UGM enzyme inhibition, dose response confirmation, purified biochemical assay (AID 540359)). Conditions: plate reader activity; series mostly up to 50 µM.
UDP-galactopyranose mutase (Mycobacterium tuberculosis (strain ATCC 25618 / H37Rv)), sequence (P9WIQ1 whole entry, looked up): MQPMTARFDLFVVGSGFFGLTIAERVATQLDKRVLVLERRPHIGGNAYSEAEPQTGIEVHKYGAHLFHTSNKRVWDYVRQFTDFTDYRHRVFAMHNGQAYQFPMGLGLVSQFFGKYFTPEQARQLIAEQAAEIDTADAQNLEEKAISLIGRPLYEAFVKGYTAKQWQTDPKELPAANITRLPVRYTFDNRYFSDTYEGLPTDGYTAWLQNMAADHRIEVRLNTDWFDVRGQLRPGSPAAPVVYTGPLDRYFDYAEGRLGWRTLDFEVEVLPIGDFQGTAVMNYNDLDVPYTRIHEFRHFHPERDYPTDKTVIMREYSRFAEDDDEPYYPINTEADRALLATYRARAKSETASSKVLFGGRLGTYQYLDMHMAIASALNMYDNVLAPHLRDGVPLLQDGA
In the case of `Cn1cccc1C(=O)NC(=O)COC(=O)CC12CC3CC(CC(Br)(C3)C1)C2`, the outcome is reported as “inactive”.
For `Cc1ccccc1OCCn1cc(C(=S)N2CCCC2)c2ccccc21`, the outcome was “inactive”.
`CC(N)=Nc1ccc([N+](=O)[O-])cc1` was tested, and the outcome was “inactive”.
With `CCN(C(=O)COC(=O)c1cc(Cl)ccc1OC)c1c(N)n(Cc2ccccc2)c(=O)[nH]c1=O` the outcome was “inactive”.
With `CCCC(=O)Nc1ccc(Cc2ccc(NC(=O)CCC)c(C(=O)O)c2)cc1C(=O)O` the outcome was “inactive”.
With `O=C(Nc1nccs1)c1ccc(-c2ccc([N+](=O)[O-])cc2)o1` the outcome was “inactive”.
`N#Cc1c(-c2ccccc2)ccnc1Oc1ccccc1` was tested, and the outcome was “inactive”.
In the case of `N#CCCN(CCC#N)C(=O)C1c2ccccc2Oc2ccccc21`, the outcome is reported as “inactive”.
For `COc1ccc(C(=O)NCC(=O)N2CCN(C(=O)c3ccco3)CC2)cc1[N+](=O)[O-]`, the outcome was “inactive”.
For `COc1cccc2c(=O)cn[nH]c12`, the outcome was “inactive”.
For `O=S(=O)(Nc1cccnc1Cl)c1ccc(F)cc1`, the outcome was “inactive”.
`Cc1c(C(=O)N2CCOCC2)sc(NC(=O)CCl)c1C#N` was tested, and the outcome was “inactive”.
In the case of `CCC1=NN2C(=N)/C(=C\c3cccn3-c3ccc(OC)cc3)C(=O)N=C2S1`, the outcome is reported as “inactive”.
`CCOC(=O)CNc1ccc2c(c1)OCO2` was tested, and the outcome was “inactive”.
For `CC(=O)N1CCN(S(=O)(=O)c2cccc(C(=O)NNC(=O)Cn3nc(C)cc3C)c2)CC1`, the outcome was “inactive”.
In the case of `Cc1cc(C)c(S(=O)(=O)n2c([N+](=O)[O-])cnc2C)cc1C`, the outcome is reported as “inactive”.
With `Brc1ccc(/C=N/c2nc3ccccc3n2CCN2CCOCC2)cc1` the outcome was “inactive”.
In the case of `COCCCn1c(=O)/c(=C\c2ccccc2OC(C)C)s/c1=C(/C#N)C(=O)Nc1ccc(C(=O)O)cc1`, the outcome is reported as “inactive”.
For `O=C(N=c1ccn(-c2nc3ccccc3nc2NS(=O)(=O)c2ccc(Cl)cc2)cc1)c1cccs1`, the outcome was “inactive”.
`CC1=Nc2ccccc2/C1=C\c1nc(-c2ccc(C(F)(F)F)cc2)oc1O` was tested, and the outcome was “inactive”.
`Cc1ccc(NC(=O)/C(C#N)=C/c2ccc(C)s2)c(C)c1` was tested, and the outcome was “inactive”.
In the case of `COc1ccc(-c2cc(=O)[nH]c3ccccc23)cc1`, the outcome is reported as “inactive”.
With `CCc1ccc2c(c1)C(c1ccc([N+](=O)[O-])cc1)=NNC(c1ccc(Br)cc1)=N2` the outcome was “inactive”.
`O=S(=O)(c1ccccc1)N(CC1CO1)c1cc(Cl)ccc1Cl` (stereo not drawn) was tested, and the outcome was “inactive”.
`CCOc1ccc(/C(CCC(=O)O)=N/NC(=O)c2cccc(S(=O)(=O)Nc3ccccc3OC)c2)cc1` was tested, and the outcome was “inactive”.
`CCOC(=O)C1CCCN(C(=O)C2c3ccccc3Oc3ccccc32)C1` (stereo not drawn) was tested, and the outcome was “inactive”.
`O=C(NC(=S)Nn1cnnc1)c1ccccc1Cl` was tested, and the outcome was “inactive”.
In the case of `O=c1[nH]c(=O)n(-c2ccc(F)cc2)c(O)c1/C=C1\C=Nc2ccccc21`, the outcome is reported as “inactive”.
